Most compounds without a hit are left out; they make up all but 19% or so of the library.
HT1080NT lethal: kills 2HG-producing HT-1080-NT fibrosarcoma cells; HT-1080-NT fibrosarcoma viability, CellTiter-Glo ATP luminescence, 48 h; Potency, µM (doses to about 46.1 µM), for the others: at the top dose activity, negative = less viability, usual class: cytotoxic; 1.6% of 360,000 active; AID 686970;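 also: NT is the 2HG producing partner of a matched IDH1 knockdown line; potency is read from the fitted curve at half-maximal effect; 0% = DMSO-treated cells and -100% = media-only wells without cells; nearly all actives have a fitted effect of over 55% in size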
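Fibrosarcoma NT cells, 750 per well in 5% FBS RPMI, were exposed to compound for 48 hours. Viability: CellTiter-Glo luminescence.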
TDP1 cell noCPT: qHTS for Inhibitors of human tyrosyl-DNA phosphodiesterase 1 (TDP1): qHTS in cells in absence of CPT; DT40 Tdp1-/- hTDP1 cells, no CPT, ATP luminescence, 48 h; Potency, µM (doses to about 46.2 µM), for the others: top-dose activity change, negative = growth inhibition, hits mostly inhibitors; 15% of 420,000 active; AID 686978, 2013; also: potency is read from the fitted curve at half-maximal effect; nearly all actives have a fitted effect of over 55% in size
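Growth of hTDP1-complemented DT40 Tdp1-knockout cells is measured by ATP luminescence after at least 48 hr compound exposure at 37 °C, with DMSO substituting for the 20 nM CPT used in the parallel screen.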
HT1080 IDH1KD tx: kills HT-1080 cells with IDH1 knockdown; HT-1080 IDH1 knockdown viability, ATP luminescence, 48 h; Potency, µM (doses to about 46.1 µM), inactives show at the top dose activity, negative = toxicity, usual class: cytotoxic; 2% of 360,000 active; AID 686971;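 also: potency is read from the fitted curve at half-maximal effect; 0% = DMSO wells and -100% = cell-free medium wells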
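Knockdown cells (IDH1KD HT-1080) received compounds 2 h after plating at 750 cells/well and were kept 48 h at 37 °C in 5% FBS RPMI. A CellTiter-Glo luminescence read gave % activity for curve fitting.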
IL-1B inflam inh: inhibitors of inflammasome signaling (IL-1 beta secretion); THP-1 LPS/ATP IL-1B secretion, AlphaLISA, 16 h; stronger effect = lower value; AID 743279; activity change, % at 57.5 µM; 4.7% of 360,000 active; in the data active = activity change below about -50%; inconclusive = mostly about -30% to -49%
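Secreted IL-1B measured by AlphaLISA bead assay after 16 h compound exposure of THP-1 cells; compounds (final up to 57.5 uM) added 1 h before LPS (250 ng/mL) and ATP (1.25 mM) stimulation; lower signal means less secretion.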
TDP1 cell CPT: growth inhibition of DT40 Tdp1-/-;hTDP1 cells with camptothecin (screen for TDP1 inhibitors). chicken DT40 Tdp1-/-;hTDP1 cells + 20 nM CPT, ATP luminescence, 48 h. Potency, µM (top dose mostly 46.2 µM), for inactives: at the highest dose activity change, negative = growth inhibition, most hits filed as inhibitors. 12% of 420,000 active. AID 686979; also: potency is read from the fitted curve at half-maximal effect; nearly all actives have a fitted effect of over 55% in size
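Cell growth measured by CellTiter-Glo luminescence after a minimum 48 h, 37 C compound exposure with 20 nM CPT in Tdp1-knockout DT40 cells stably expressing hTDP1, seeded 400/well; qHTS titration format.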
Active calls of the source: *; ? = inconclusive; / = not tested or not shown; [ ] = another dose, or the depositor's remark. Unless noted, calls follow the shape of the dose curve; as a rule, active = well fitted curve in the direction sought with a large enough effect; inconclusive = small, poorly fitted or top-dose-only effect, or another doubt; inactive = no such curve, though single readings can be large; an effect the other way counts as inactive or inconclusive. Unless noted, % is scaled to controls: 0 for no effect and ±100 for the full control effect.

SMILES	HT1080NT lethal	TDP1 cell noCPT	HT1080 IDH1KD tx	IL-1B inflam inh	TDP1 cell CPT
CCOc1ccccc1N(CC)C(=O)c1cc2c(=O)n(CC)c3ccccc3c2s1	/	16.4µM*	/	/	14.6µM*
Cc1ccc(Cl)cc1NC1=NC(=S)N(C(C)C)C12CCCCC2	-3.6%	18.4µM*	-3.2%	-23.3	?
CCC(C)N(C(=O)CSc1nc(C)nc2ccccc12)C1CCS(=O)(=O)C1 (centres undefined)	1.6%	?	2.2%	-58.8*	0.7%
COC(=O)c1ccc2nc(-c3ccc(Cl)cc3)c(Cc3ccccc3OC)n2c1	-3.1%	-22.1%	-6.3%	0.0	-13.3%
Fc1cccc(Cc2c(-c3ccc(Cl)cc3)nc3ccc(Br)cn23)c1	6.8%	16.4µM*	0.0%	?	?
CCOc1cc(/C=N/NC(=O)c2cc3c(ccc4ccccc43)o2)ccc1O	-8.2%	?	?	-50.8*	23.1µM*
CC1C(=O)N2CCCc3cc(S(=O)(=O)Nc4ccc(Br)cc4F)cc1c32 (centres undefined)	/	-38.7%	/	/	?
COc1ccc(OC)c(NC(=O)/C=C/c2ccccc2[N+](=O)[O-])c1	-6.3%	?	-8.4%	-26.4	-10.9%
CCOC(=O)[C@H]1[C@H]2COc3ccc(Cl)cc3[C@@H]2N2C(=O)CN(Cc3ccc(OC)cc3)C(=O)[C@@]12C	0.0%	18.4µM*	-2.6%	-11.4	?
O=C1Nc2c(Cl)cc(Cl)cc2C1=O	-6.3%	10.3µM*	?	-92.6*	7.31µM*
CCOCCCNC(=O)CN1C(=O)c2ccccc2Sc2ncccc21	-3.8%	-2.8%	-0.3%	0.1	-5.3%
CCN(CC)S(=O)(=O)c1cc(C(=O)NCCN2CCOCC2)ccc1Cl	3.8%	-5.1%	-5.9%	18.7	4.8%
COc1cc(NC(=O)c2ccc(-c3cnn(C)c3)c3ccoc23)cc(OC)c1OC	-13.1%	?	-3.4%	0.0	?
Cc1ccc([C@H]2N[C@]3(CCCN(CC4CCCCC4)C3=O)[C@H]3C(=O)N(C)C(=O)[C@@H]23)cc1	-0.7%	-27.4%	-2.9%	-14.8	?
Cc1ccc([N+](=O)[O-])cc1N	4.6%	6.0%	6.6%	-2.6	0.2%
CC1=C(c2ccc(C)cc2)S(=O)(=O)NC1=NCCCN1CCN(c2ccccc2F)CC1	/	16.4µM*	/	/	?
O=C(c1ccc(Br)cc1)N(Cc1nc2ccccc2c(=O)[nH]1)C1CCCC1	?	18.4µM*	23.1µM*	?	?
Cc1ccc(CN2CCCn3nc(C(=O)NCC(C)c4ccccc4)cc3C2=O)cc1 (centres undefined)	/	16.4µM*	/	/	?
O=C(Nc1nc2c(s1)CCCC2)c1cc2n(n1)C(C(F)(F)F)CC(C1CC1)N2 (centres undefined)	-1.7%	?	-17.2%	-59.6*	-24.9%
O=C(CSC1=NNC(c2ccccn2)S1)Nc1ccc(C(F)(F)F)cc1 (centres undefined)	14.6µM*	3.66µM*	4.11µM*	152.7	4.11µM*
C=CCN(c1ccccc1OC)S(=O)(=O)c1cccc(C(=O)NCc2cccs2)c1	-7.7%	18.4µM*	-5.5%	-13.7	14.6µM*
COC(=O)C(Cc1ccc(O)cc1)NC(=O)NC12CC3CC(CC(C3)C1)C2 (centres undefined)	?	?	-54.1%	-62.8*	-32.6%
COc1ccc(CNC(=O)c2cc(C3CC3)nc3c2cnn3C(C)C)cc1OC	1.4%	-20.1%	-3.5%	-10.7	?
CN(Cc1nccn1C)C(=O)c1ccc(OC2CCN(CCc3ccccc3)CC2)cc1	-5.4%	0.0%	-3.7%	4.4	12.0%
CCOC(=O)N1C=CC(C)=C[C@@H]2[C@@H](N3C(=O)c4ccccc4C3=O)C(=O)N21	-2.0%	0.3%	?	0.0	3.2%
